Test results reported in PubChem BioAssay (Tox21).
Activity calls are given as the source filed them. Entries that show only a call come without a potency. Calls follow the shape of the dose curve; as a rule, active = well fitted curve in the direction sought with a large enough effect in the repeat runs; inconclusive = weak or mixed curves; inactive = flat fitted curve, though single readings scatter.

Experiment: qHTS assay to test for compound auto fluorescence at 590 nm (red) in HepG2 cells (AID 720674)
Details: HepG2 autofluorescence, red 540/590 nm, 1 h; series mostly up to 91.3 µM
How it was run: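 HepG2 cells, 2,000 per well in MEM with 10% FBS, attached overnight at 37 C, then got 23 nL compound or DMSO. After 1 hr at 37 C, 5% CO2, red fluorescence was read at 540/590 nm against Rose Bengal sodium as reference.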
For Cc1cc(O)c(C(C)(C)C)cc1C(C)(C)C, the Potency was “inactive”. In the case of C=CC(=O)OCCn1c(=O)n(CCOC(=O)C=C)c(=O)n(CCOC(=O)C=C)c1=O, the Potency is reported as “inactive”. For CCCCCCCCCCn1cc[n+](CCCCCCCCCC)c1C, the Potency was “inactive”. With O=C(Nc1ccc(Oc2ccc(Cl)cc2)c(Cl)c1)c1cc(I)cc(I)c1O the Potency was “inactive”. For CCCN(CCC)C(=O)C(CCC(=O)OCCCN1CCN(CCOC(=O)Cc2c(C)n(C(=O)c3ccc(Cl)cc3)c3ccc(OC)cc23)CC1)NC(=O)c1ccccc1 (stereo not given), the Potency was “inactive”. With CN1CCN(CCC(=O)N2c3ccccc3Sc3ccc(C(F)(F)F)cc32)CC1 the Potency was “inactive”. In the case of Oc1ccc(Cl)cc1Sc1cc(Cl)ccc1O, the Potency is reported as “inactive”. In the case of CCCCN1CCCC[C@H]1C(=O)Nc1c(C)cccc1C, the Potency is reported as “inactive”. With CCCC/C=C/CCCCO the Potency was “inactive”. For O=C(OCC(COC(=O)c1ccccc1)(COC(=O)c1ccccc1)COC(=O)c1ccccc1)c1ccccc1, the Potency was “inactive”. In the case of O=S1(=O)CC(Cl)(Cl)C(Cl)(Cl)C1, the Potency is reported as “inactive”. For N#CSc1ccc(N)c([N+](=O)[O-])c1, the Potency was “inactive”. For C=C(C)C(=O)OCC[N+](C)(C)C, the Potency was “inactive”. In the case of CC1=NC(C)OC1C (stereo not given), the Potency is reported as “inactive”. For COCCCC/C(=N\OCCN)c1ccc(C(F)(F)F)cc1, the Potency was “inactive”. In the case of Cc1ccc(-n2nc(C(C)(C)C)cc2NC(=O)Nc2ccc(OCCN3CCOCC3)c3ccccc23)cc1, the Potency is reported as “inactive”. For CCCCCCCC[N+](CCCCCCCC)(CCCCCCCC)CCCCCCCC, the Potency was “inactive”. In the case of CCCCCCOC(=O)c1ccc(O)cc1, the Potency is reported as “inactive”. For [O-][n+]1ccccc1SSc1cccc[n+]1[O-], the Potency was “inactive”. With CCCCCCCCCCCCCCCCCC[N+](C)(C)Cc1ccccc1 the Potency was “inactive”. In the case of CCCC(C)c1ccccc1O (stereo not given), the Potency is reported as “inactive”. With CCCCCCCCCCCCCC[P+](CCCC)(CCCC)CCCC (tested in a mixture with another compound) the Potency was “inactive”. For Oc1cccc(-c2c3nc(c(-c4cccc(O)c4)c4ccc([nH]4)c(-c4cccc(O)c4)c4nc(c(-c5cccc(O)c5)c5ccc2[nH]5)CC4)C=C3)c1, the Potency was “inactive”. With Cc1cccc(S(=O)(=O)O)c1C the Potency was “inactive”. For CCCCCCCCS(=O)C(C)Cc1ccc2c(c1)OCO2 (stereo not given), the Potency was “inactive”. In the case of CCOC(=O)/C=C(C)/C=C/C=C(C)/C=C/c1c(C)cc(OC)c(C)c1C, the Potency is reported as “inactive”. With CC(NN)c1ccccc1 (stereo not given) the Potency was “inactive”. For CCCCC(CC)COC(=O)c1ccccc1C(=O)O (stereo not given), the Potency was “inactive”. For CCCCc1oc2ccc(NS(C)(=O)=O)cc2c1C(=O)c1ccc(OCCCN(CCCC)CCCC)cc1, the Potency was “inactive”. In the case of CCCCCOC(=O)CCCC, the Potency is reported as “inactive”. For NNc1nc(-c2ccc(N)cc2)cs1, the Potency was “inactive”. For CCc1cc(Cc2cc(CC)cc(C(C)(C)C)c2O)c(O)c(C(C)(C)C)c1, the Potency was “inactive”. With CCCCCCCCCCC=O the Potency was “inactive”. With CCCCC(CC)CN=C(N)NC(N)=NCCCCCCN=C(N)NC(N)=NCC(CC)CCCC (stereo not given) the Potency was “inactive”. With O=C(c1ccc(O)cc1O)c1ccc(O)cc1O the Potency was “inactive”. In the case of CCOC(=O)O[C@]1(C(=O)OCCl)CC[C@H]2[C@@H]3CCC4=CC(=O)C=C[C@]4(C)[C@H]3[C@@H](O)C[C@@]21C, the Potency is reported as “inactive”. In the case of Clc1ccc2cc3ccccc3cc2c1, the Potency is reported as “inactive”. In the case of C1CCCC1, the Potency is reported as “inactive”. For CCCCC(CC)COP(=O)(O)OCC(CC)CCCC (stereo not given), the Potency was “inactive”. For C[n+]1cc2c3c(ccc2c2ccc4cc5c(cc4c21)OCO5)OCO3, the Potency was “inactive”.

Experiment: qHTS assay to test for compound auto fluorescence at 535 nm (green) in HepG2 cells (AID 720675)
Details: green autofluorescence 485/535 nm, 1 h; series mostly up to 91.3 µM
With Cc1cc(O)c(C(C)(C)C)cc1C(C)(C)C the Potency was “inactive”. For C=CC(=O)OCCn1c(=O)n(CCOC(=O)C=C)c(=O)n(CCOC(=O)C=C)c1=O, the Potency was “inactive”. For CCCCCCCCCCn1cc[n+](CCCCCCCCCC)c1C, the Potency was “inactive”. For O=C(Nc1ccc(Oc2ccc(Cl)cc2)c(Cl)c1)c1cc(I)cc(I)c1O, the Potency was “inactive”. In the case of CCCN(CCC)C(=O)C(CCC(=O)OCCCN1CCN(CCOC(=O)Cc2c(C)n(C(=O)c3ccc(Cl)cc3)c3ccc(OC)cc23)CC1)NC(=O)c1ccccc1 (stereo not given), the Potency is reported as “inactive”. For CN1CCN(CCC(=O)N2c3ccccc3Sc3ccc(C(F)(F)F)cc32)CC1, the Potency was “inactive”. With Oc1ccc(Cl)cc1Sc1cc(Cl)ccc1O the Potency was “inactive”. With CCCCN1CCCC[C@H]1C(=O)Nc1c(C)cccc1C the Potency was “inactive”. With CCCC/C=C/CCCCO the Potency was “inactive”. With O=C(OCC(COC(=O)c1ccccc1)(COC(=O)c1ccccc1)COC(=O)c1ccccc1)c1ccccc1 the Potency was “inactive”. With O=S1(=O)CC(Cl)(Cl)C(Cl)(Cl)C1 the Potency was “inactive”. With N#CSc1ccc(N)c([N+](=O)[O-])c1 the Potency was “inactive”. For C=C(C)C(=O)OCC[N+](C)(C)C, the Potency was “inactive”. For CC1=NC(C)OC1C (stereo not given), the Potency was “inactive”. With COCCCC/C(=N\OCCN)c1ccc(C(F)(F)F)cc1 the Potency was “inactive”. With Cc1ccc(-n2nc(C(C)(C)C)cc2NC(=O)Nc2ccc(OCCN3CCOCC3)c3ccccc23)cc1 the Potency was “inactive”. In the case of CCCCCCCC[N+](CCCCCCCC)(CCCCCCCC)CCCCCCCC, the Potency is reported as “inactive”. With CCCCCCOC(=O)c1ccc(O)cc1 the Potency was “inactive”. For [O-][n+]1ccccc1SSc1cccc[n+]1[O-], the Potency was “inactive”. With CCCCCCCCCCCCCCCCCC[N+](C)(C)Cc1ccccc1 the Potency was “inactive”. For CCCC(C)c1ccccc1O (stereo not given), the Potency was “inactive”. For CCCCCCCCCCCCCC[P+](CCCC)(CCCC)CCCC (tested in a mixture with another compound), the Potency was “inactive”. For Oc1cccc(-c2c3nc(c(-c4cccc(O)c4)c4ccc([nH]4)c(-c4cccc(O)c4)c4nc(c(-c5cccc(O)c5)c5ccc2[nH]5)CC4)C=C3)c1, the Potency was “inactive”. For Cc1cccc(S(=O)(=O)O)c1C, the Potency was “inactive”. In the case of CCCCCCCCS(=O)C(C)Cc1ccc2c(c1)OCO2 (stereo not given), the Potency is reported as “inactive”. In the case of CCOC(=O)/C=C(C)/C=C/C=C(C)/C=C/c1c(C)cc(OC)c(C)c1C, the Potency is reported as “inactive”. For CC(NN)c1ccccc1 (stereo not given), the Potency was “inactive”. In the case of CCCCC(CC)COC(=O)c1ccccc1C(=O)O (stereo not given), the Potency is reported as “inactive”. With CCCCc1oc2ccc(NS(C)(=O)=O)cc2c1C(=O)c1ccc(OCCCN(CCCC)CCCC)cc1 the Potency was “inactive”. In the case of CCCCCOC(=O)CCCC, the Potency is reported as “inactive”. With NNc1nc(-c2ccc(N)cc2)cs1 the Potency was “inactive”. For CCc1cc(Cc2cc(CC)cc(C(C)(C)C)c2O)c(O)c(C(C)(C)C)c1, the Potency was “inactive”. With CCCCCCCCCCC=O the Potency was “inactive”. For CCCCC(CC)CN=C(N)NC(N)=NCCCCCCN=C(N)NC(N)=NCC(CC)CCCC (stereo not given), the Potency was “inactive”. In the case of O=C(c1ccc(O)cc1O)c1ccc(O)cc1O, the Potency is reported as “inactive”. With CCOC(=O)O[C@]1(C(=O)OCCl)CC[C@H]2[C@@H]3CCC4=CC(=O)C=C[C@]4(C)[C@H]3[C@@H](O)C[C@@]21C the Potency was “inactive”. For Clc1ccc2cc3ccccc3cc2c1, the Potency was “inactive”. For C1CCCC1, the Potency was “inactive”. For CCCCC(CC)COP(=O)(O)OCC(CC)CCCC (stereo not given), the Potency was “inactive”. In the case of C[n+]1cc2c3c(ccc2c2ccc4cc5c(cc4c21)OCO5)OCO3, the Potency is reported as “inactive”.
